The values that follow come from PubChem BioAssay (NCI).

Some test systems named below: DU-145 prostate; K-562 leukemia; MDA-MB-231 breast; RXF 393 renal; SF-268 CNS; SF-295 CNS; SF-539 CNS; UACC-257 melanoma; M14 melanoma; HCT-15 colon; HT29 colon; SNB-75 CNS; SNB-19 CNS; U251 CNS; PC-3 prostate; SK-MEL-5 melanoma; UACC-62 melanoma; LOX IMVI melanoma; SK-MEL-28 melanoma.
Common to all, as to assay: NCI-60 one-dose screen, 48 h (100 = growth as untreated, 0 = no growth, -100 = all killed)
What all share (settings): 10 µM

This is part of a sample that, as a whole, favours compounds with a hit. Of some 83,000 tested, about 20% had one in any assay.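 Compound tested at a single concentration for 48 hours in 96-well plates; a percent growth value below 10 was scored as active.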 Values without a mark were called inactive. Calls of active or inactive are those of the source.

As to `S=C(Cc1ccc(-c2ccccc2)cc1)N1CCOCC1`, the growth was 104% in the assay on DU-145 prostate; 95.3% with K-562 leukemia; 84.7% with MDA-MB-231 breast; 103% with RXF 393 renal; 101% with SF-268 CNS; 93.6% with SF-295 CNS. Besides, the growth in the assay on SF-539 CNS is 99%; in the assay on UACC-257 melanoma, 107%; with M14 melanoma, 101%; with HCT-15 colon it was 104%; in the assay on HT29 colon, 103%; with SNB-75 CNS, 83.1%. Also, the growth is 110% in the assay with SNB-19 CNS; 96.6% in the assay on U251 CNS; 76.7% in the assay on PC-3 prostate; 92.9% in the assay on SK-MEL-5 melanoma; 87.2% with UACC-62 melanoma; 92% in the assay on LOX IMVI melanoma. Also, the growth in the assay on SK-MEL-28 melanoma is 106%.

`C=CCNCCCN1C(=O)c2ccc3c4c(ccc(c24)C1=O)C(=O)N(CCCNCC=C)C3=O`: the growth in the assay on DU-145 prostate was -94.8% (active); in the assay on K-562 leukemia, 0.431% (active); in the assay with MDA-MB-231 breast, 1.35% (active); in the assay on RXF 393 renal it was -94.1% (active); in the assay on SF-268 CNS, -22.1% (active); in the assay on SF-295 CNS, -76.9% (active). Moreover, the growth in the assay with SF-539 CNS is -88.7% (active); in the assay with UACC-257 melanoma it was -84% (active); in the assay with M14 melanoma, -84.8% (active); in the assay on HCT-15 colon it was -72.4% (active); in the assay on HT29 colon, -17.1% (active); in the assay with SNB-75 CNS, -98.2% (active). Also, the growth is -91.2% (active) in the assay with SNB-19 CNS; -73.9% (active) in the assay on U251 CNS; -15.5% (active) in the assay with PC-3 prostate; -99.3% (active) with SK-MEL-5 melanoma; -80.4% (active) in the assay with UACC-62 melanoma; -77.5% (active) in the assay on LOX IMVI melanoma. In the assay on SK-MEL-28 melanoma, the growth is -76.3% (active).

For `O=C(NCc1cn(Cc2cccc(Oc3ccccc3)c2)nn1)c1cccnc1Nc1ccccc1`, the growth was 59.8% in the assay on DU-145 prostate; 31.9% with K-562 leukemia; 63.7% in the assay with MDA-MB-231 breast; 33.6% in the assay on RXF 393 renal; 60.5% in the assay with SF-268 CNS; 50.1% in the assay with SF-295 CNS. Further, the growth in the assay on SF-539 CNS is 54.5%; in the assay on UACC-257 melanoma it was 77%; in the assay on M14 melanoma, 33.6%; in the assay on HCT-15 colon, 30.7%; with HT29 colon, 47.8%; in the assay on SNB-75 CNS, 54.2%. The growth was 67.1% in the assay with SNB-19 CNS; 42.2% with U251 CNS; 44.5% in the assay on PC-3 prostate; 40.8% with SK-MEL-5 melanoma; 53.5% in the assay on UACC-62 melanoma; 45.1% in the assay with LOX IMVI melanoma. Besides, the growth in the assay with SK-MEL-28 melanoma is 47.8%.

As for `Cc1ccc(S(=O)(=O)Oc2ccccc2-c2ccccc2)cc1`, the growth with DU-145 prostate is 34%; in the assay with K-562 leukemia, 15.3%; in the assay on MDA-MB-231 breast it was 55.9%; in the assay on RXF 393 renal, 28.9%; in the assay with SF-268 CNS, 42.5%; in the assay on SF-295 CNS, 8.37% (active). For the same compound, the growth was 8.87% (active) in the assay on SF-539 CNS; 54.4% in the assay on UACC-257 melanoma; 6.11% (active) in the assay on M14 melanoma; 23.2% with HCT-15 colon; 5.05% (active) with HT29 colon; -12.1% (active) in the assay on SNB-75 CNS. Moreover, the growth with SNB-19 CNS was 42.8%; in the assay with U251 CNS, 24.8%; in the assay with PC-3 prostate it was 42.4%; in the assay with SK-MEL-5 melanoma, 5.97% (active); in the assay with UACC-62 melanoma, 37.1%; with LOX IMVI melanoma it was 36%. The growth in the assay with SK-MEL-28 melanoma was 30.8%.

Consider `O=[N+]([O-])C1CC2C=CC1C2` (configuration not stated), for which the growth in the assay on DU-145 prostate was 94.7%; in the assay on K-562 leukemia, 101%; in the assay with MDA-MB-231 breast, 111%; with RXF 393 renal it was 99%; in the assay on SF-268 CNS, 89.6%; in the assay on SF-295 CNS, 92.8%. The growth was 102% with SF-539 CNS; 105% in the assay with UACC-257 melanoma; 98.7% in the assay with M14 melanoma; 100% in the assay with HCT-15 colon; 99% in the assay with HT29 colon; 93.1% with SNB-75 CNS. Further, the growth in the assay with SNB-19 CNS was 109%; in the assay with U251 CNS, 101%; in the assay with PC-3 prostate it was 96.9%; in the assay with SK-MEL-5 melanoma it was 106%; in the assay on UACC-62 melanoma, 103%; with LOX IMVI melanoma it was 95.6%. Moreover, the growth in the assay with SK-MEL-28 melanoma is 110%.

For the compound `COc1ccc(/C=C(\c2cc(OC)c(OC)c(OC)c2)c2nnc(-c3cccs3)o2)cc1`, the growth was 77% with DU-145 prostate; 89.5% in the assay on K-562 leukemia; 71.7% in the assay on MDA-MB-231 breast; 49.2% with RXF 393 renal; 42% with SF-268 CNS; 73.4% in the assay with SF-295 CNS. Further, the growth in the assay with SF-539 CNS was 47.6%; in the assay on UACC-257 melanoma, 76.5%; in the assay on M14 melanoma, 93.2%; with HCT-15 colon, 103%; in the assay on HT29 colon, 90.7%; with SNB-75 CNS it was -10.5% (active). Moreover, the growth was 52.3% in the assay with SNB-19 CNS; 55.7% in the assay on U251 CNS; 81.7% in the assay on PC-3 prostate; 64.6% in the assay with SK-MEL-5 melanoma; 78.1% in the assay on UACC-62 melanoma; 92.8% in the assay on LOX IMVI melanoma. For the same compound, in the assay on SK-MEL-28 melanoma, the growth is 69.7%.

On to `CCCCNC(=O)Oc1ccc(/C(=C(\C)c2ccc(OC)cc2)c2ccc(OCCN3CCCCC3)cc2)cc1`, for which the growth is 72.9% in the assay with DU-145 prostate; -0.634% (active) in the assay on K-562 leukemia; 53.4% in the assay on MDA-MB-231 breast; 28.6% with RXF 393 renal; 66.9% with SF-268 CNS; 12.5% in the assay on SF-295 CNS. Besides, the growth was 5% (active) in the assay on SF-539 CNS; -9.86% (active) with UACC-257 melanoma; -54.8% (active) in the assay with M14 melanoma; 0.377% (active) with HCT-15 colon; 7.84% (active) in the assay on HT29 colon; 70.6% in the assay with SNB-75 CNS. Moreover, the growth with SNB-19 CNS is 69.9%; with U251 CNS, 38.9%; with PC-3 prostate, 43.3%; in the assay with SK-MEL-5 melanoma it was 44.7%; with UACC-62 melanoma it was 44%; with LOX IMVI melanoma it was 20.1%. Besides, the growth with SK-MEL-28 melanoma was 2.55% (active).

For the compound `Cc1ccc(Cl)cc1Nc1nc(C(F)(F)F)ccc1C(=O)N/N=C/c1c(Cl)cccc1Cl`, the growth in the assay on DU-145 prostate was 2.91% (active); in the assay with K-562 leukemia it was 6.49% (active); with MDA-MB-231 breast it was -12.2% (active); with RXF 393 renal it was -53.7% (active); with SF-268 CNS, -7.33% (active); in the assay on SF-295 CNS, -17.7% (active). Besides, the growth was -17% (active) in the assay with SF-539 CNS; -27.3% (active) in the assay with UACC-257 melanoma; 11.3% in the assay with M14 melanoma; 10.4% in the assay with HCT-15 colon; 16.6% in the assay on HT29 colon; 26.1% with SNB-75 CNS. For the same compound, the growth is 10.6% in the assay with SNB-19 CNS; 2.72% (active) in the assay on U251 CNS; -18.2% (active) in the assay on PC-3 prostate; -74.4% (active) in the assay with SK-MEL-5 melanoma; -17.6% (active) with UACC-62 melanoma; -22.3% (active) in the assay with LOX IMVI melanoma. In the assay with SK-MEL-28 melanoma, the growth is 18.7%.
